This is a sample that favours compounds with a hit; in the whole collection about 4.7% have one here.
TRHR ag: activates the human TRH receptor; TRHR cells, calcium flux fluo-8, FDSS agonist mode; actives 0.18% (n = 360,000); activation, % at 2 µM; P34981
Target sequence (P34981 whole entry, looked up): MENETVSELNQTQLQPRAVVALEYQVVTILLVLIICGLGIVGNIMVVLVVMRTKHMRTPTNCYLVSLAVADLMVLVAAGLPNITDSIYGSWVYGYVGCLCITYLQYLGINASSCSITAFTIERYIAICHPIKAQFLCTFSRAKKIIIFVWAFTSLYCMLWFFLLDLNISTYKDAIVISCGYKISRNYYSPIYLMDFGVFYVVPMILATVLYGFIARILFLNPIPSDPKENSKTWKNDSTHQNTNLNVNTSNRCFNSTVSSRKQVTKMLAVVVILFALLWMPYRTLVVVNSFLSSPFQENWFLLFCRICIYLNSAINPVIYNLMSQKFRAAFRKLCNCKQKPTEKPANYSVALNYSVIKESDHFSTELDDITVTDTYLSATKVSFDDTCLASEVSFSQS
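Fluo-8-loaded TRHR cells; 10 s baseline, compound added, kinetic Ca2+ fluorescence read 1/s, agonist mode.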
TRHR enhancer: allosteric enhancers of human TRH receptor; TRHR cells, fluo-8 calcium fluorescence, EC20 TRH enhancement; P34981; AID 493056; enhancement, % at 2 µM; actives 0.66% (n = 360,000); in the data active = enhancement above about 30%
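Enhancer read-out: after compound pinning and an initial kinetic agonist-mode read, an EC20 of TRH (10 nM final) was injected and fluo-8 calcium signal (Ex 480/Em 530) followed at 1 s/cycle for 100 cycles in TRHR-expressing cells.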
D1 PAM: human D1 dopamine receptor positive modulation. P21728. actives 0.036% (n = 360,000). potentiation, % at 10 µM. HEK293 TREx D1 cells, calcium flux, dopamine EC20 potentiation. AID 504651; in the data active = potentiation above about 30%
D1 ag: agonists of human D1 dopamine receptor; P21728; HEK293 T-REx D1 cells, calcium flux, agonist mode; activation, % at 2 µM; actives 1% (n = 360,000); AID 504660
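Inducible HEK293 T-REx D1 cells, force-coupled to calcium signalling, were plated at 4000 cells/well with tetracycline and held overnight at 30 C. After no-wash calcium dye loading, compound-evoked calcium rise over 180 s flagged agonists.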
D1 antagonist: human D1 dopamine receptor antagonism; P21728; HEK293 TREx D1 cells, calcium flux, dopamine EC80; hits give low values; activity change, negative = inhibition, % at 10 µM; actives 3.2% (n = 360,000); AID 504652; in the data active = activity change below about -30%
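Tetracycline-induced HEK293 T-REx cells with force-coupled D1 receptor were loaded with a no-wash calcium dye. Compound was added after a 10 s baseline and read kinetically for 180 s; EC80 dopamine was then added and calcium flux followed another 180 s.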
Numbers stand for hits; 0 = inactive; - = no result shown; ! = not active in a repeat. Cut-off read from the data, not from the text of the source, unless noted: active = activation above about 30%; inactive = the rest.

SMILES	TRHR ag	TRHR enhancer	D1 PAM	D1 ag	D1 antagonist
COc1ccc(S(=O)(=O)N2CCC(C(=O)Nc3ccc(Oc4ccccc4)cc3)CC2)cc1OC	0	32	0	0	0
O=[N+]([O-])c1cccnc1N1CCN(Cc2ccc3c(c2)OCO3)CC1	0	0	0	0	-36.6
Cc1cccc(-n2c(CNC(=O)c3cccc(F)c3)nnc2SCC(=O)Nc2ccccc2F)c1	0	0	0	0	0
COc1ccc(/C=C2/SC(=S)N(Cc3ccccc3)C2=O)cc1O	0	0	0	0	0
COc1ccc(NC(=O)COCc2cc(-c3ccc4c(c3)OCO4)on2)cc1	0	0	0	0	0
CCOc1cc(C(=O)N2CCC3(CC2)NCCc2[nH]cnc23)cc(OCC)c1OCC	0	0	0	0	0
CCC(CC)C(=O)Nc1ccc(-c2cn3cccnc3n2)cc1	0	0	0	0	-31!
O=C(Cc1ccccc1)Nn1c(O)c(/C=C2\C=Nc3ccccc32)sc1=S	0	0	0	99	0
C=CCn1c(SCc2ccc(C#N)cc2)nnc1-c1cccc(Cl)c1	0	0	0	0	-39.5
C=CCC1NS(=O)(=O)OC2CCCCC12 (stereo not given)	0	0	0	0	0
Oc1ccc(Nc2nc(-c3ccc(Cl)cc3)nc3ccccc23)cc1	0	0	0	0	-34
COC(=O)c1ccc(NC(=O)C2CCN(S(C)(=O)=O)CC2)cc1	0	0	0	0	0
O=C1CN(C(=O)COC(=O)c2cccc(S(=O)(=O)NCc3ccccc3)c2)c2ccccc2N1	0	0	0	0	0
CCCCn1c(CN(C)Cc2ccccc2)nc2c1c(=O)n(C)c(=O)n2C	0	0	0	0	0
Cc1oc2ncn(C)c(=O)c2c1C(=O)N1CCN(c2ccccc2)CC1	0	0	0	0	0
Oc1ccc(Br)cc1CNc1cnc2ccccc2c1	0	0	0	0	0
Cc1ccc(S(=O)(=O)NCc2ccc3c(c2)OCO3)cc1C	0	0	0	0	0
Cc1cc[n+](CC(=O)c2cccc([N+](=O)[O-])c2)c2ccccc12	0	34.2	0	0	0
CN(Cc1ccccc1)S(=O)(=O)c1ccc(OCC(=O)N2CCC(C(N)=O)CC2)cc1	0	0	0	0	0
O=C(COC(=O)c1cnccn1)c1ccc(Br)cc1	0	0	0	0	0
COc1ccccc1C(=O)NC1CC(C)(C)NC(C)(C)C1	0	0	0	0	0
COc1ccc(NC(=O)C2=C(C)Nc3ncnn3C2c2sccc2C)cc1 (stereo not given)	0	0	0	0	0
c1ccc2sc(NCC3CCCO3)nc2c1 (stereo not given)	0	0	0	0	0
Cc1nn(CC(=O)NCc2ccccc2F)c(C)c1[N+](=O)[O-]	0	0	0	0	0
c1ccc(-c2noc(CSc3nnnn3-c3ccccc3)n2)cc1	0	0	0	0	-43
SMILES	TRHR ag	TRHR enhancer	D1 PAM	D1 ag	D1 antagonist
COc1cc(C)c(CN2CCC(Cc3ccccc3)CC2)cc1C	0	0	0	0	0
Cc1ccc(CN(Cc2cccn2-c2nnc(N3CCCC3=O)s2)C(=O)Nc2cc(C)cc(C)c2)cc1	0	0	0	0	0
Cc1cc(C)c2c(c1)/C(=N/NS(=O)(=O)c1ccc(Br)cc1)CCC2	0	0	0	0	0
CC(=O)c1ccc(NC(=S)NC(=O)Cc2ccc(Cl)cc2)cc1	0	0	0	41.2	0
CSc1nnc(N2C(=O)C(O)=C(C(=O)c3ccco3)C2c2ccc(F)cc2)s1 (stereo not given)	36	0	0	128	0
CC(=O)Nc1ccc(NC(=O)C(C)OC(=O)c2ccc(N(C)C)cc2)cc1 (stereo not given)	0	0	-	0	0
Cc1ccc(CNS(=O)(=O)c2ccc(C(C)(C)C)cc2)n1C	0	0	0	0	-31
Cc1nc(-c2ccc(S(=O)(=O)NCc3ccc(F)cc3)cc2)co1	0	0	0	0	-56
Cc1nnc(SC(C)C(=O)Nc2ccc(Cl)cn2)n1Cc1ccccc1 (stereo not given)	0	0	0	0	0
Cc1ccc(NC(=S)NCC2CCN(C(C)c3ccccc3)C2)cc1 (stereo not given)	0	0	0	0	0
CCOC(=O)c1ccc(/C=C2/C=C(c3ccccc3)N(c3ccc(Cl)c(C(=O)O)c3)C2=O)cc1	0	0	0	102.9	0
O=C(NC(=S)NC1CCCCC1)c1ccccc1[N+](=O)[O-]	0	0	0	0	0
CCOC(=O)c1c(C)oc2nc(C)nc(NCc3ccccc3OC)c12	0	0	0	0	-37
COc1ccc(Nc2nc(NCc3ccco3)nc(N/N=C/c3ccccc3F)n2)cc1	0	0	0	0	-42.1
CC(=O)N1CCCc2cc(S(=O)(=O)N3CCCC(C(=O)NCc4ccccc4)C3)ccc21 (stereo not given)	0	0	0	0	-30!
Cc1ccc2occ(-c3cc(-c4ccc(Cl)cc4)nc4c3COc3ccccc3-4)c(=O)c2c1	0	0	0	0	0
Cc1c([N+](=O)[O-])cc(C(=O)Nc2ccc(NC(=O)c3ccco3)cc2)cc1[N+](=O)[O-]	0	0	0	0	0
COc1ccc(Cn2c(SCc3ccc(C(=O)NC4CCCCC4)cc3)nc3ccncc32)cc1	0	0	0	0	0
COc1ccc(CNC(=O)CN(C)Cc2ccccc2F)cc1OC	0	0	0	0	-35.5
O=C(Cn1cnc2ccccc21)OCC(=O)N1CCCc2ccccc21	0	0	0	0	-61
CN(CCC#N)C(=S)Nc1ccc(F)cc1	0	0	0	0	-31
O=C(NC(N1CCOCC1)C(Cl)(Cl)Cl)c1ccco1 (stereo not given)	0	0	0	0	0
OC(CNCc1ccccc1)Cn1ccc2ccccc21 (stereo not given)	0	0	0	0	0
Cc1onc(-c2c(F)cccc2Cl)c1C(=O)c1ccccc1O	0	0	0	0	-40.7
Cc1cc(C(=O)COC(=O)c2ccccc2O)c(C)n1CC1CCCO1 (stereo not given)	0	0	0	0	0
CC(=O)N1CCCc2cc(S(=O)(=O)N3CCCC(C(=O)Nc4ccccc4C)C3)ccc21 (stereo not given)	0	0	0	0	-37
CSc1ccccc1NC(=O)Nc1cccc(Cl)c1	0	0	0	0	-40
COc1ccc(C(C)NC(=S)NCc2ccc(F)cc2)cc1 (stereo not given)	0	0	0	0	0
Cc1ccc([N+](=O)[O-])c(OCCN2CCc3ccccc3C2)c1	0	0	0	0	-52
Cc1cccc(OCC(=O)NC2CCCCCC2)c1C	0	0	0	0	0

From PubChem
